Assay results taken from PubChem BioAssay (NCATS).
Records with an inconclusive call do not appear. Where a call stands in place of a potency, no number is given. Active and inactive are the calls of the source. Calls follow the shape of the dose curve; as a rule, active = well fitted curve in the direction sought with a large enough effect; inconclusive = small, poorly fitted or top-dose-only effect, or another doubt; inactive = no such curve, though single readings can be large; an effect the other way counts as inactive or inconclusive.

Experiments:
[1] = molecular target: Voltage-gated inwardly rectifying potassium channel KCNH2 (Homo sapiens) (UniProt Q12809); assay: qHTS Assay for Small Molecule Inhibitors of the Human hERG Channel Activity (AID 588834); conditions: U2OS BacMam hERG, FluxOR thallium flux fluorescence; series mostly up to 46.1 µM;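 also: lower thallium flux fluorescence means stronger hERG block; nearly all actives have a fitted effect of over 50% in size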; also: potency is read from the fitted curve at half-maximal effect
Method in brief: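 Step 1: BacMam hERG transduction of U2OS, 4 hrs RT. Step 2: overnight 37 °C, plate 2000 cells/well, 4 hr. Step 3: FluxOR load, compound 10 min, stimulate, read fluorescence.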

[2] = molecular target: Glutaminase kidney isoform, mitochondrial (Homo sapiens) (UniProt O94925); assay: qHTS for Inhibitors of Glutaminase (GLS): LOPAC Validation (AID 624146); conditions: glutaminase enzyme activity inhibition; series mostly up to 46.1 µM; also: nearly all actives have a fitted effect of over 60% in size; also: potency is read from the fitted curve at half-maximal effect
Method in brief: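 Read-out is an Amplex red fluorescence increase coupled through glutamate oxidase and HRP, measured before and after 30 min room-temperature incubation. hKGA is in 45 mM KH2PO4 (pH 8.2) with 0.02% Tween-20; glutamine added as 1mM solution.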

[3] = qHTS of Trypanosoma Brucei Inhibitors: LOPAC Validation (AID 624147); conditions: purified enzyme assay, luminescence, 45 min; series mostly up to 57.5 µM
Method in brief: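 Enzyme and substrate buffer are dispensed first and compound is pin-transferred. ADP at 130 uM final then starts the reaction, which runs 45 min at room temperature. Detection reagent is added for 10 min before luminescence is imaged.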

[4] = molecular target: Glucagon-like peptide 1 receptor (Homo sapiens) (UniProt P43220); assay: qHTS of GLP-1 Receptor Agonists: LOPAC Validation (AID 624148); conditions: GLP-1R agonist cell assay; series mostly up to 46.1 µM;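 also: luminescence from a luciferase reporter switched on by cAMP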; also: potency is read from the fitted curve at half-maximal effect
Method in brief: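 Agonism scored as increased luciferase luminescence driven by cAMP in HEK293 clones carrying GLP-1R. Cells settled 12 hours, received compound for 4-6 hr at 37 deg C, 5% CO2, and were read after 12 min detection reagent at RT.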

[5] = qHTS of Nrf2 Activators: LOPAC Validation (AID 624149); conditions: Nrf2/ARE reporter cell assay; series mostly up to 46.1 µM; also: potency is read from the fitted curve at half-maximal effect
Method in brief: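 Cells (AREc32_Fluc) are plated at 1000 per well in OPTI-MEM containing 5% FBS and left overnight. Compounds are pinned in and incubated 24 hr at 37 deg C, and firefly luciferase is detected with Steady-Glo.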

[6] = HTS Assay for Allosteric Antagonists of the Human D2 Dopamine Receptor: Hit Validation in HTRF (AID 624455); conditions: Cells stably expressing D1 dopamine receptor, inhibition mode; series mostly up to 46.1 µM; also: potency is read from the fitted curve at half-maximal effect;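 also: stable D1 dopamine receptor cell line scored for blocking the D1 response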
Method in brief: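 Inhibition of the D1-mediated response is measured by HTRF in cells that stably express the D1 dopamine receptor. Compounds reaching this step are hits from calcium-flux antagonism testing at EC80 dopamine in inducible Hek293 Trex D2 cells.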

Chain of Voltage-gated inwardly rectifying potassium channel KCNH2 (Homo sapiens) (Q12809 whole entry, looked up): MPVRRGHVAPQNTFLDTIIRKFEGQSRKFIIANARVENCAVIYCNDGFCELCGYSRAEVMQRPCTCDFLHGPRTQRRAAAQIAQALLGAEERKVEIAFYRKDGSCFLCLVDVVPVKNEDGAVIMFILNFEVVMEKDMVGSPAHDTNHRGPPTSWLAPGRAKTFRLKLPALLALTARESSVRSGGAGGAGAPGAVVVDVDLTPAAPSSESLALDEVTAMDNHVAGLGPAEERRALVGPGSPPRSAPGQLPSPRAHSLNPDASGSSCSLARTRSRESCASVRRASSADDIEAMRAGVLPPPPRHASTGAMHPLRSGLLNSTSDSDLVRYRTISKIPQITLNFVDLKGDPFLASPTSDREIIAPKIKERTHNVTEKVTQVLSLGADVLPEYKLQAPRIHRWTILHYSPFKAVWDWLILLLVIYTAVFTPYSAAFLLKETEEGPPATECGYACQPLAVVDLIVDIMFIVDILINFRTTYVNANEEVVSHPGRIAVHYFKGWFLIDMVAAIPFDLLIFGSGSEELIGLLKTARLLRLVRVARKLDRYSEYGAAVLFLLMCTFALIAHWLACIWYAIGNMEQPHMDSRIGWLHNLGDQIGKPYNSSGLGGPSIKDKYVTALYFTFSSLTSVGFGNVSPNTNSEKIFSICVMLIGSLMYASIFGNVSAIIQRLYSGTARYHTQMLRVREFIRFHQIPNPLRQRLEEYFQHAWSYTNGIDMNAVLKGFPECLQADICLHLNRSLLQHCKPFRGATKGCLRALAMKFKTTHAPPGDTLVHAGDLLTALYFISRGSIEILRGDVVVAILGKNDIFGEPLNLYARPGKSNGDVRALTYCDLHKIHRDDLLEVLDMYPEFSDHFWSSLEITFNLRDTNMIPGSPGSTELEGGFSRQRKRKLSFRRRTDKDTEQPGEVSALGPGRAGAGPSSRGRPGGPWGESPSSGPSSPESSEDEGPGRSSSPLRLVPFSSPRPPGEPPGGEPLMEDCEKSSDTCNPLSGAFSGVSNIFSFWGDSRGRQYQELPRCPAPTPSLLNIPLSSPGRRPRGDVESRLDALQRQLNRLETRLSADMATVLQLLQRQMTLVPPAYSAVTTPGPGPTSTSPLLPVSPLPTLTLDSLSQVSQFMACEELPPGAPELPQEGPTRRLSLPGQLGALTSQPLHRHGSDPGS
Chain of Glucagon-like peptide 1 receptor (Homo sapiens) (P43220 whole entry, looked up): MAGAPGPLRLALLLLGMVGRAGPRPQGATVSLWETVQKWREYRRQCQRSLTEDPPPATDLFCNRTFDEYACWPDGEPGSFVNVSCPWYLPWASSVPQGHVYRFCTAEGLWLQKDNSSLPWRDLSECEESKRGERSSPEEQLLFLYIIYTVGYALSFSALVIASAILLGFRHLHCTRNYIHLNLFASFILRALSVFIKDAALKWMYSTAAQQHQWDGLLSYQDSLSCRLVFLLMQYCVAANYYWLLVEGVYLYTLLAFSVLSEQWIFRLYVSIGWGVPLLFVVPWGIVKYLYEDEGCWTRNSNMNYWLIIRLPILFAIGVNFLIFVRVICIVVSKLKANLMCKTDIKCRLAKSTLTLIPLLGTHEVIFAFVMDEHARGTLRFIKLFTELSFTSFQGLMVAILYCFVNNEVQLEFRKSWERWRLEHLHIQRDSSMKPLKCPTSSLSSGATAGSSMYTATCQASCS
Chain of Glutaminase kidney isoform, mitochondrial (Homo sapiens) (O94925 whole entry, looked up, canonical isoform): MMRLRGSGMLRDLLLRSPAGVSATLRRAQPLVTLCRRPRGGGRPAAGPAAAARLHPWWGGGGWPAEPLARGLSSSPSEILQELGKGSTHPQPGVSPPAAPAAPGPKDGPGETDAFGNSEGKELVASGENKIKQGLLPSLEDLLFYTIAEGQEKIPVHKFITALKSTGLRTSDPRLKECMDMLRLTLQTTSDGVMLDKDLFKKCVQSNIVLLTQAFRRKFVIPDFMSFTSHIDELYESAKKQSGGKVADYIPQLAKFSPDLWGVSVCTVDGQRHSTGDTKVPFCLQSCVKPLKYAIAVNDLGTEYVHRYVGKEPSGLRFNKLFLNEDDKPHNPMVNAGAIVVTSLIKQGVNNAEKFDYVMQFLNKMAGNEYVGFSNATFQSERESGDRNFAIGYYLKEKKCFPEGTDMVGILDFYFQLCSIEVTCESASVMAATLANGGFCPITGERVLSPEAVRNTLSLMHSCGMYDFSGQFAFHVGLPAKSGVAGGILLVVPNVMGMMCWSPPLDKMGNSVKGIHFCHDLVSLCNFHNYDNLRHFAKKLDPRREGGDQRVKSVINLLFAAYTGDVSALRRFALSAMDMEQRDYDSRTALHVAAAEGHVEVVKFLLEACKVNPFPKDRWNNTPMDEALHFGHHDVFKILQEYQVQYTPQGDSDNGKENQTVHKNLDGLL

| SMILES | Potency [1] | Potency [2] | Potency [3] | Potency [4] | Potency [5] | Potency [6] |
| --- | --- | --- | --- | --- | --- | --- |
| CCCn1c(=O)c2c(ncn2C)n(CCC)c1=O | inactive | inactive | inactive | inactive | inactive | inactive |
| Nc1ccc2c3c(cccc13)C(=O)NC2=O | 5.01 µM (active) | inactive | inactive | inactive | inactive | inactive |
| NC(=O)c1cc[n+](CC2=C(C(=O)O)N3C(=O)[C@@H](NC(=O)[C@@H](c4ccccc4)S(=O)(=O)[O-])[C@H]3SC2)cc1 | inactive | inactive | inactive | inactive | inactive | inactive |
| O=C(OCCN1CCOCC1)C1(c2ccccc2)CCCCC1 | inactive | inactive | inactive | inactive | inactive | inactive |
| CC#CCOC(=O)c1c(C)nc2sc3c(c2c1N)CCC(O)C3 (stereo not given) | inactive | inactive | inactive | inactive | inactive | inactive |
| COc1ccc2c(c1)c(CC(=O)O)c(C)n2C(=O)c1ccccc1 | inactive | inactive | inactive | inactive | inactive | inactive |
| COc1ccc(CCN(C)CCc2ccc(OC)c(OC)c2)cc1OC | 6.31 µM (active) | inactive | inactive | inactive | inactive | inactive |
| Clc1nccc2c1ccc1ccccc12 | inactive | inactive | inactive | inactive | inactive | inactive |
| CC(=O)[C@H]1CCC2C3CC=C4C[C@@H](OS(=O)(=O)O)CC[C@]4(C)C3CC[C@@]21C (stereo not given in full) | inactive | inactive | inactive | inactive | inactive | inactive |
| NS(=O)(=O)c1cccc2c1c([N+](=O)[O-])cc1nc(O)c(O)nc12 | inactive | inactive | inactive | inactive | inactive | inactive |
| CCSC(=N)N | inactive | inactive | inactive | inactive | inactive | inactive |
| O=C(O)c1cccnc1C(=O)O | inactive | inactive | inactive | inactive | inactive | inactive |
| Nc1nc2ccc(Cl)cc2c2nc(-c3ccco3)nn12 | inactive | inactive | inactive | inactive | 1.46 µM (active) | inactive |
| O=C(O)/C=C/c1cnc[nH]1 | inactive | inactive | inactive | inactive | inactive | inactive |
| CCN1C(=O)C=CC1=O | inactive | inactive | inactive | inactive | inactive | inactive |
| O=c1onc2cnc3ccccc3n12 | inactive | 7.08 µM (active) | inactive | inactive | inactive | inactive |
| C=CC[C@H](N)C(=O)O | inactive | inactive | inactive | inactive | inactive | inactive |
| Fc1ccc(CN(C2=NCCN2)c2c(Cl)cccc2Cl)cc1 | 10 µM (active) | inactive | inactive | inactive | inactive | inactive |
| NC(N)=NC(N)=Nc1ccccc1 | inactive | inactive | inactive | inactive | inactive | inactive |
| CCCCCC(O)CCCC(=O)O (stereo not given) | inactive | inactive | inactive | inactive | inactive | inactive |

| SMILES | Potency [1] | Potency [2] | Potency [3] | Potency [4] | Potency [5] | Potency [6] |
| --- | --- | --- | --- | --- | --- | --- |
| O=C1NC(=O)c2cc(Nc3ccccc3)c(Nc3ccccc3)cc21 | 12.6 µM (active) | 2.51 µM (active) | inactive | inactive | inactive | inactive |
| O=C1C2C=CC=CC2=NC(=S)N1CCN1CCC(=C(c2ccc(F)cc2)c2ccc(F)cc2)CC1 (stereo not given) | 0.316 µM (active) | inactive | inactive | inactive | inactive | inactive |
| CC1CCN=C(N)S1 (stereo not given) | inactive | inactive | inactive | inactive | inactive | inactive |
| Nc1ccc(CCNc2ncnc3c2ncn3C2OC(CO)C(O)C2O)cc1 (stereo not given) | inactive | inactive | inactive | inactive | inactive | inactive |
| Cc1cc2c(cc1Cl)N(C(=O)Nc1ccnc3ccccc13)CC2 | inactive | 7.08 µM (active) | inactive | inactive | inactive | inactive |
| O=C(O)C1=CCNCC1 | inactive | inactive | inactive | inactive | inactive | inactive |
| N#C/C(=C\c1ccc(O)c(O)c1)C(=O)NCCCNC(=O)/C(C#N)=C/c1ccc(O)c(O)c1 | inactive | inactive | inactive | inactive | inactive | inactive |
| CC(N)=O | inactive | inactive | inactive | inactive | inactive | inactive |
| COc1cc(C(O)CO)ccc1O (stereo not given) | inactive | 4.47 µM (active) | inactive | inactive | inactive | inactive |
| Nc1ccc(-c2nc3ccc(-c4nc5ccc(N)cc5[nH]4)cc3[nH]2)cc1 | inactive | 5.01 µM (active) | inactive | inactive | inactive | inactive |
| CSC(=N)N | inactive | inactive | inactive | inactive | inactive | inactive |
| O=c1ccn([C@@H]2O[C@H](COP(=O)(O)OP(=O)(O)O)[C@@H](O)[C@H]2O)c(=O)[nH]1 | inactive | inactive | inactive | inactive | inactive | inactive |
| CC(=O)O[C@H]1CC2(C)[C@@H](C[C@@H](O)[C@H]3[C@@]4(C)CC[C@@H](O)[C@@H](C)[C@@H]4CC[C@@]32C)C1=C(CCC=C(C)C)C(=O)O (stereo not given in full) | inactive | inactive | inactive | inactive | inactive | inactive |
| O=[N+]([O-])c1cccc2c(Br)[nH]nc12 | inactive | inactive | inactive | inactive | inactive | inactive |
| OC[C@H]1NC[C@@H](O)[C@@H]1O | inactive | inactive | inactive | inactive | inactive | inactive |
| N#Cc1cc2nc(O)c(O)nc2cc1[N+](=O)[O-] | inactive | inactive | inactive | inactive | inactive | inactive |
| NC1(C(=O)O)CCCCC1 | inactive | inactive | inactive | inactive | inactive | inactive |
| Nc1ncnc2c1ncn2C1CCCC1 | inactive | inactive | inactive | inactive | inactive | inactive |
| CC1C(=O)N(C)C(=O)c2nc[nH]c21 (stereo not given) | inactive | inactive | inactive | inactive | inactive | inactive |
| Nc1ccc(-c2ccc3ccccc3n2)cc1 | inactive | inactive | inactive | inactive | inactive | inactive |

| SMILES | Potency [1] | Potency [2] | Potency [3] | Potency [4] | Potency [5] | Potency [6] |
| --- | --- | --- | --- | --- | --- | --- |
| CC(C)C[C@H](NC(=O)C1OC1C(=O)O)C(=O)NCCCCN=C(N)N (stereo not given in full) | inactive | inactive | inactive | inactive | inactive | inactive |
| COCc1nc2c([nH]1)c(=O)n(C)c(=O)n2CC(C)C | inactive | inactive | inactive | inactive | inactive | inactive |
| Cc1nc(N=Nc2ccc(S(=O)(=O)O)cc2S(=O)(=O)O)c(COP(=O)(O)O)c(C=O)c1O | inactive | inactive | inactive | inactive | inactive | inactive |
| c1ccc(CN2CCC3(CCCc4ccccc43)CC2)cc1 | 3.98 µM (active) | inactive | inactive | inactive | inactive | inactive |
| OC[C@H]1O[C@@H](n2cnc3cncnc32)[C@H](O)[C@@H]1O | inactive | inactive | inactive | inactive | inactive | inactive |
| NC(=Nc1ccccc1)NC(=O)c1nc(Cl)c(N)nc1N | 14.1 µM (active) | inactive | inactive | inactive | inactive | inactive |
| O=C(O)c1cc2cc(F)ccc2[nH]1 | inactive | inactive | inactive | inactive | inactive | inactive |
| COc1ccccc1N1CCN(CCCCNC(=O)c2ccc3ccccc3c2)CC1 | 1.12 µM (active) | inactive | inactive | inactive | inactive | inactive |
| NCCCNCCCCNCCCN | inactive | inactive | inactive | inactive | inactive | 4.61 µM (active) |
| c1ccc2nc(C3=NCCN3)ccc2c1 | inactive | inactive | inactive | inactive | inactive | inactive |
| O=C(O)C1=CCCNC1 | inactive | inactive | inactive | inactive | inactive | inactive |
| C=CC1(C)CC(=O)C2(O)C(C)(O1)C(OC(C)=O)C(O)C1C(C)(C)CCC(O)C12C (stereo not given) | inactive | inactive | inactive | 1.03 µM (active) | inactive | 0.517 µM (active) |
| CC(N)(Cc1ccc(O)c(O)c1)C(=O)O (stereo not given) | inactive | inactive | inactive | inactive | inactive | inactive |
| NC1C=CC=C(C(=O)O)C1 (stereo not given) | inactive | inactive | inactive | inactive | inactive | inactive |
| NC(=O)CC[C@H](N)C(=O)O | inactive | inactive | inactive | inactive | inactive | inactive |
| CCC(=O)N1CCN(C(=O)c2ccccc2)CC1 | inactive | inactive | inactive | inactive | inactive | inactive |
| N[C@H](C(=O)O)[C@H](O)C(=O)O | inactive | inactive | inactive | inactive | inactive | inactive |
| CCC1(O)CC2CN(CCc3c([nH]c4ccccc34)[C@@](C(=O)OC)(c3cc4c(cc3OC)N(C=O)C3[C@]45CCN4CC=C[C@@](CC)([C@@H](OC(C)=O)[C@]3(O)C(=O)OC)[C@H]45)C2)C1 (stereo not given in full) | inactive | 7.08 µM (active) | inactive | inactive | inactive | inactive |
| CCCCCCCCCC(=O)NC(CN1CCOCC1)[C@H](O)c1ccccc1 (stereo not given in full) | 12.6 µM (active) | inactive | inactive | inactive | inactive | inactive |
| CSC(N)=NCCC[C@H](N)C(=O)O | inactive | inactive | inactive | inactive | inactive | inactive |
